Among all 5,500 compounds or so, about 2,000 (36%) were called active. Not shown: some 18% with an inconclusive outcome. No stated cut-off is given here; in the data, active means normalized growth mostly below about 0.91 (no sharp cut-off); inconclusive means no clear call, values can overlap the other calls; inactive means mostly above about 0.92. The list shows a part of the results.
Experiment: chemical genetic growth profiling, strain panel (AID 1159580);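 further: tested at 20 µM; growth read once vehicle control cultures reached saturation at 30 °C; 1 = growth at the plate median or of vehicle wells; lower values mean less growth of the strain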
Conditions: growth OD

Measured: normalized growth

C[C@@H]1[C@H]2[C@H](O[C@@H]3O[C@H](CO)[C@@H](O)[C@H](O)[C@H]3O)OC=C(C(=O)O)[C@H]2C[C@@H]1O
inactive: S. cerevisiae deletion strains, locus YAL013W, strain DEP1, hits give low values 1.01 | S. cerevisiae deletion strains, locus YBR021W, strain FUR4, hits give low values 1.05 | S. cerevisiae deletion strains, locus YBR229C, strain ROT2, hits give low values 0.964 | S. cerevisiae deletion strains, locus YCL029C, strain bik1, hits give low values 0.963 | S. cerevisiae deletion strains, locus YDL035C, strain GPR1, hits give low values 1.02 | S. cerevisiae deletion strains, locus YDL074C, strain BRE1, hits give low values 1.08 | S. cerevisiae deletion strains, locus YDL101C, strain DUN1, hits give low values 0.98 | S. cerevisiae deletion strains, locus YDL134C, strain PPH21, hits give low values 0.999 | S. cerevisiae deletion strains, locus YDL185W, strain tfp1, hits give low values 0.962 | S. cerevisiae deletion strains, locus YDL192W, strain arf1, hits give low values 1.03 | S. cerevisiae deletion strains, locus YDR101C, strain arx1, hits give low values 1.01 | S. cerevisiae deletion strains, locus YDR162C, strain NBP2, hits give low values 0.963 | S. cerevisiae deletion strains, locus YDR318W, strain mcm21, hits give low values 0.986 | S. cerevisiae deletion strains, locus YDR388W, hits give low values 0.996 | S. cerevisiae deletion strains, locus YDR502C, strain sam2, hits give low values 1 | S. cerevisiae deletion strains, locus YEL061C, strain CIN8, hits give low values 0.999 | S. cerevisiae deletion strains, locus YER110C, hits give low values 0.974 | S. cerevisiae deletion strains, locus YER155C, strain BEM2, hits give low values 1.02 | S. cerevisiae deletion strains, locus YER167W, strain BCK2, hits give low values 1 | S. cerevisiae deletion strains, locus YGL078C, strain dbp3, hits give low values 0.986 | S. cerevisiae deletion strains, locus YGL086W, strain mad1, hits give low values 1.01 | S. cerevisiae deletion strains, locus YGL248W, strain PDE1, hits give low values 0.987 | S. cerevisiae deletion strains, locus YGR078C, strain PAC10, hits give low values 0.984 | S. cerevisiae deletion strains, locus YGR135W, strain pre9, hits give low values 0.98 | S. cerevisiae deletion strains, locus YGR252W, strain gcn5, hits give low values 0.995 | S. cerevisiae deletion strains, locus YHR030C, strain SLT2, hits give low values 1.01 | S. cerevisiae deletion strains, locus YHR079C, strain IRE1 (second series), hits give low values 0.985 | S. cerevisiae deletion strains, locus YHR094C, strain hxt1, hits give low values 0.991 | S. cerevisiae deletion strains, locus YHR129C, strain ARP1, hits give low values 1 | S. cerevisiae deletion strains, locus YHR200W, strain rpn10, hits give low values 0.99 | S. cerevisiae deletion strains, locus YIL066C, strain RNR3, hits give low values 1 | S. cerevisiae deletion strains, locus YIL073C, strain SPO22, hits give low values 1.01 | S. cerevisiae deletion strains, locus YIL125W, strain kgd1, hits give low values 0.978 | S. cerevisiae deletion strains, locus YIR030C, strain dcg1, hits give low values 0.995 | S. cerevisiae deletion strains, locus YJL095W, strain BCK1, hits give low values 0.996 | S. cerevisiae deletion strains, locus YJL134W, strain LCB3, hits give low values 0.988 | S. cerevisiae deletion strains, locus YJL168C, strain set2, hits give low values 1.01 | S. cerevisiae deletion strains, locus YJL187C, strain SWE1 (second series), hits give low values 0.987 | S. cerevisiae deletion strains, locus YJR043C, strain POL32, hits give low values 1.01 | S. cerevisiae deletion strains, locus YKL009W, strain mrt4, hits give low values 1.03 | S. cerevisiae deletion strains, locus YKL068W, hits give low values 0.977 | S. cerevisiae deletion strains, locus YKL085W, strain MDH1 (second series), hits give low values 0.987 | S. cerevisiae deletion strains, locus YKL085W, strain MDH1, hits give low values 0.987 | S. cerevisiae deletion strains, locus YKR001C, strain vps1, hits give low values 0.983 | S. cerevisiae deletion strains, locus YLR039C, strain RIC1, hits give low values 1.03 | S. cerevisiae deletion strains, locus YLR058C, strain SHM2, hits give low values 0.977 | S. cerevisiae deletion strains, locus YLR102C, strain apc9, hits give low values 0.987 | S. cerevisiae deletion strains, locus YLR262C, strain YPT6, hits give low values 0.908 | S. cerevisiae deletion strains, locus YLR268W, strain sec22, hits give low values 1.02 | S. cerevisiae deletion strains, locus YLR330W, strain CHS5, hits give low values 1.01 | S. cerevisiae deletion strains, locus YLR342W, strain FKS1 (second series), hits give low values 1.11 | S. cerevisiae deletion strains, locus YLR371W, strain rom2, hits give low values 0.978 | S. cerevisiae deletion strains, locus YLR418C, strain cdc73, hits give low values 0.984 | S. cerevisiae deletion strains, locus YML016C, strain PPZ1, hits give low values 0.998 | S. cerevisiae deletion strains, locus YML032C, strain rad52, hits give low values 0.995 | S. cerevisiae deletion strains, locus YML124C, strain tub3, hits give low values 0.992 | S. cerevisiae deletion strains, locus YMR078C, strain ctf18, hits give low values 0.976 | S. cerevisiae deletion strains, locus YMR223W, strain ubp8, hits give low values 1.02 | S. cerevisiae deletion strains, locus YMR307W, strain GAS1, hits give low values 1.16 | S. cerevisiae deletion strains, locus YNL067W, strain RPL9B, hits give low values 0.992 | S. cerevisiae deletion strains, locus YNL128W, strain TEP1, hits give low values 1 | S. cerevisiae deletion strains, locus YNL233W, strain BNI4, hits give low values 1.01 | S. cerevisiae deletion strains, locus YNL250W, strain rad50, hits give low values 0.992 | S. cerevisiae deletion strains, locus YNL271C, strain bni1, hits give low values 0.994 | S. cerevisiae deletion strains, locus YNL298W, strain CLA4, hits give low values 0.991 | S. cerevisiae deletion strains, locus YNL307C, strain MCK1, hits give low values 0.986 | S. cerevisiae deletion strains, locus YNR052C, strain pop2, hits give low values 0.96 | S. cerevisiae deletion strains, locus YOL012C, strain htz1 0.853 | S. cerevisiae deletion strains, locus YOL147C, strain pex11, hits give low values 0.991 | S. cerevisiae deletion strains, locus YOR061W, strain CKA2, hits give low values 0.962 | S. cerevisiae deletion strains, locus YOR069W, strain VPS5, hits give low values 0.999 | S. cerevisiae deletion strains, locus YOR136W, strain idh2, hits give low values 0.989 | S. cerevisiae deletion strains, locus YOR144C, strain elg1, hits give low values 0.981 | S. cerevisiae deletion strains, locus YOR184W, strain ser1, hits give low values 1.02 | S. cerevisiae deletion strains, locus YOR316C, strain cot1, hits give low values 0.981 | S. cerevisiae deletion strains, locus YPR119W, strain clb2, hits give low values 0.999 | S. cerevisiae deletion strains, locus YPR141C, strain kar3, hits give low values 0.97 | S. cerevisiae deletion strains, locus YPR163C, strain tif3, hits give low values 0.989 | S. cerevisiae deletion strains, locus YPR167C, strain met16, hits give low values 0.973 | S. cerevisiae deletion strains, strain wtn01, hits give low values 1.01 | S. cerevisiae strains, strain wild type, hits give low values 1
